Screens deposited in PubChem by Broad Institute.
HSF-1 act: HSF-1 activators, primary screen, NIH3T3-HGL cells, MG132 stress, luminescence, single point | AID 504408, 2011 | activation, % at 9 µM | 300,000 tested, 1.7% active | NIH3T3-HGL HSF-1 luciferase reporter, 8 h; 100% = twice DMSO control signal;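 active = mean replicate activation of at least 50% with a set share of replicates each reaching 50%; inconclusive = only one of those two conditions met; inactive = mean below 50% and too few replicates reaching it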
HSF1 inh: HSF1 inhibitors in luciferase reporter cells, primary screen, cell-based, NIH3T3, luminescence; 300,000 tested, 0.77% active; NIH3T3-HGL HSE-luciferase, MG132-induced, luminescence 8 h; stronger effect = lower value; activity change, negative = inhibition, % at 7.5 µM (by protocol); AID 2098, 2009;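 active = more than half of replicate wells show activity change below -50%, luminescence cut by over half; inconclusive = some wells, but at most half, below -50%; inactive = no replicate well below -50%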;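 note: luciferase reports HSF-1 transcriptional activity via heat shock element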
Wnt bcat act: Wnt/beta-catenin pathway activators, primary screen, cell-based, plate reader, single point; AID 743398, 2014; activation, % at 9.35 µM; Wnt/beta-catenin reporter cell assay, activator; 300,000 tested, 1.2% active; in the data active = activation above about 30%, passing the limit was not always enough; inconclusive = no clear call, values can overlap the other calls
MITF TRPM1 HTS: activators of MITF-driven TRPM1 promoter reporter, primary screen, cell-based, SK-MEL-5, luciferase, single point; SK-MEL-5 TRPM1-promoter luciferase, 24 h; % of positive control, neutral wells = 0; activation, % at 12.5 µM; 300,000 tested, 0.75% active;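 active = mean activation of at least 80% with every replicate also reaching 80%; inconclusive = mean reaches 80% but some replicate falls short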
esBAF inh: Bmi1 luciferase reporter increase in mESCs, primary screen, esBAF inhibitor project, mouse ES cells, Bmi1 luciferase knock-in, single point. reporter increase, % at 12.5 µM. 24 h; 100% = twice the neutral-well signal. 350,000 tested, 2% active; in the data active = activation above about 40%; inconclusive = no clear call, values can overlap the other calls;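 note: a rise in the Bmi1 reporter signal indicates esBAF inhibition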
Hits are given with their value; – = inactive; ? = inconclusive; · = not tested or not shown. Sampled rows, rich in hits. Any-hit rate of the full collection: about 3.9%.

SMILES	HSF-1 act	HSF1 inh	Wnt bcat act	MITF TRPM1 HTS	esBAF inh
CCNC(=O)Nc1ccc2c(c1)C(=O)N(C)[C@@H]1CC[C@H](CC(=O)N[C@H](C)c3ccccc3)O[C@@H]1CO2	·	·	·	·	–
C=CCn1c(SCC(N)=O)nc2scc(-c3ccc(C)o3)c2c1=O	–	–	48	–	·
CC(C)C#Cc1ccc2c(c1)O[C@H](CN(C)S(=O)(=O)c1cn(C)cn1)[C@@H](C)CN([C@H](C)CO)S2(=O)=O	·	·	·	·	–
CCCC(=O)Nc1cc(-c2nn(C)c(=O)c3ccccc23)ccc1OC	59.5	–	·	·	–
CCOC(=O)N1CCC(Nc2cc(C)nc3c(-c4ccccc4OC)c(C)nn23)CC1	–	–	–	–	–
Cc1cccc(C)c1Nc1nc2ccccc2o1	–	–	–	–	–
CCCNC(=O)[C@@H]1[C@@H](CO)[C@@H]2Cn3c(ccc(/C=C/c4ccccc4)c3=O)[C@@H]2N1CC1CC1	·	·	·	·	–
Cc1cc(C)cc(OCC(=O)O/N=C(\N)c2ccccn2)c1	–	–	·	–	?
O=S(=O)(c1cccs1)N1CCCCN2[C@H](CO)[C@H](c3ccc(-c4ccccc4)cc3)[C@@H]2C1	·	·	·	·	–
CC#CC(=O)N1CCCC(Cc2cccc(OC)c2)(C(=O)OCC)C1 (stereo unspecified)	–	–	–	–	59
CCC(=O)Nc1cccc(NC(=S)NC(=O)c2ccc(Cl)cc2Cl)c1	–	–	·	–	·
O=C(COc1ncnc2ccccc12)c1ccc2c(c1)OCCO2	–	–	–	–	–
Cc1ccc(CSc2nnc(-c3ccccn3)n2C)cc1	–	–	–	·	–
CC(C)c1nnc(NC(=O)CCS(=O)(=O)Cc2ccccc2)s1	–	–	–	–	–
COc1ccccc1CN1CCN(Cc2nc(-c3cccs3)no2)CC1	–	–	–	–	·
Cc1ccc(C(=O)OCn2ncc(Cl)c(Cl)c2=O)cc1	–	-93.6	·	–	–
CCOC(=O)c1c(-c2ccc(C)o2)csc1NC(=S)NC(=O)c1ccccc1Br	85	–	·	–	–
COc1ccccc1C(=O)Nc1nnc(SCC(=O)NCC2CCCO2)s1 (stereo unspecified)	–	–	33.7	?	–
N#CCC(CNc1ncc(C(F)(F)F)cc1Cl)OC(=O)c1ccc(Cl)cc1Cl (stereo unspecified)	79	–	–	–	·
CCCCC(=O)Nc1cc2nn(-c3ccc(OC)cc3)nc2cc1C	–	–	–	–	42
CCC(=O)Nc1ccc(C(=O)Cn2ncc(Cl)c(Cl)c2=O)cc1	56.8	–	–	–	–
O=C(NC1CCCCC1)c1cc(-c2ccccc2Cl)on1	–	–	–	110	57
O=C(CCCn1c(=S)[nH]c2ccc(Br)cc2c1=O)NCC1CCCO1 (stereo unspecified)	72.0	–	–	·	–
CC1=NN(c2ccccc2)C(=O)/C1=C/c1ccc[nH]1	–	–	·	–	50
CN(C(=O)/C=C/c1ccc2c(c1)OCO2)c1ccccc1	–	–	–	–	53
SMILES	HSF-1 act	HSF1 inh	Wnt bcat act	MITF TRPM1 HTS	esBAF inh
C[C@@H]1CN([C@H](C)CO)C(=O)Cc2cc(NC(=O)Cn3cnnn3)ccc2O[C@H]1CN(C)Cc1ccccc1	·	·	·	·	–
CCn1ccc(C(=O)Nc2ccc(Cl)cn2)n1	–	–	32	·	48
Cc1ccccc1-c1cnc2c(c1)C(=O)N([C@H](C)CO)C[C@@H](C)[C@@H](CN(C)C(=O)CC1CC1)O2	·	·	·	·	–
CNC(=S)N/N=C/c1ccc(N(C)C)cc1	–	–	48	·	·
C[C@H](CO)N1C[C@H](C)[C@H](CN(C)C(=O)C2CC2)Oc2cc(Br)ccc2S1(=O)=O	·	·	·	·	–
CO[C@H]1CN(C)C(=O)c2ccc(NC(=O)Nc3ccc4c(c3)OCO4)cc2OC[C@@H](C)NC[C@@H]1C	·	·	·	·	56
COC(=O)Cc1cc(=O)[nH]c(Nc2nc3ccccc3o2)n1	–	–	·	–	·
O=C(Nc1ccc(F)c(Cl)c1)c1csc([C@H]2C[C@H](O)[C@@H](CO)O2)n1	·	·	40	·	88
O=C(Nc1cccc(-c2nc3ccccc3s2)c1)c1cc(-n2cnnc2)ccc1Cl	–	–	·	–	82
CCN(CCn1cccn1)C(=O)c1cc(COc2cc(C)ccc2C)on1	59	–	?	–	70
CCCC(=O)Nc1ccc(C(=O)COC(=O)C2CC2C)cc1 (stereo unspecified)	·	·	45	–	–
C[C@@H]1CCCCO[C@H](CN(C)C(=O)c2ccncc2)[C@@H](C)CN([C@H](C)CO)C(=O)c2cc(NC(=O)CCCN(C)C)ccc2O1	·	·	·	·	–
Cn1ccsc1=NC(=O)c1ccc(S(C)(=O)=O)c([N+](=O)[O-])c1	–	–	–	–	·
CCC(=O)N1C[C@@H](O)COC[C@@H]2O[C@@H](CC(=O)NCc3ccccc3Cl)CC[C@H]21	·	·	·	·	–
CSc1ccccc1OCc1cc(C(=O)N(C)CCn2nc(C)cc2C)no1	–	–	–	–	–
CC(C)COC(=O)N(C)C[C@H]1OCc2cn(nn2)CCCC(=O)N([C@H](C)CO)C[C@H]1C	·	·	·	·	–
Cc1ccc(N=Nc2ccc3ccccc3c2O)cc1	–	-73	–	·	–
Cc1ccc(-c2nc3[nH]c(=O)cc(NC(=O)C(C)C)n3n2)cc1	–	–	–	–	–
CCCc1cc(C(=O)Nc2ccc(C)cc2)no1	–	–	56	·	73
Cc1ccc(C2=CSC3=NNC4(CCCCC4)NN23)cc1	–	–	–	–	66
COc1ccc2c(c1OC)C(=O)N1c3ccccc3COC21 (stereo unspecified)	–	–	·	?	–
Cc1ccc(Cn2c(=N)c(C(=O)NC3CCCCC3)cc3c(=O)n4ccccc4nc32)cc1	–	–	–	–	–
CCCC#Cc1cnc2c(c1)C(=O)N([C@H](C)CO)C[C@H](C)[C@H](CN(C)S(=O)(=O)c1cccc(OC)c1)O2	·	·	·	·	–
